# MCF10A rereplic – inducers of DNA re-replication in MCF 10A breast cells. Potency, µM (doses to about 46.1 µM), usual class: activators. actives 2.9% (n = 350,000). MCF 10A DNA re-replication, Hoechst nuclear intensity, 48 h; note: nearly all actives have a fitted effect of over 50% in size
# ELG1 repair inh – inhibitors of ELG1-dependent DNA repair in HEK293T cells; HEK293T ELG1-luciferase reporter, luminescence, 16 h; DNA damage induced by 5-fluorouridine; Potency, µM (top dose mostly 46.1 µM), usual class: inhibitors; actives 2.3% (n = 330,000); note: nearly all actives have a fitted effect of over 55% in size
#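 DMSO vehicle served as the neutral condition. Each well held 2,000 cells given 5-fluorouridine plus compound; after 16 hr at 37 °C/5% CO2, ONE-Glo was added and luciferase measured 30 min later.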
# ELG1 genotox – inducers of genotoxicity in HEK293T ELG1-luciferase cells | HEK293T ELG1-luciferase reporter, luminescence, 16 h | actives 1.3% (n = 330,000) | Potency, µM (doses to about 46 µM), hits mostly activators; note: nearly all actives have a fitted effect of over 60% in size
#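 Genotoxicity was scored as increased ELG1-luciferase reporter signal, measured by ONE-Glo luminescence (30 min, room temperature). Compound or vehicle exposure of the HEK293T reporter cells lasted 16 hr at 37°C.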
# p53 reactivation – mutant p53 re-activation in reporter cells | H1299 p53-A138V BP100-luciferase reporter, luminescence, 24 h | Potency, µM (highest dose often 92.2 µM), usual class: activators | actives 0.063% (n = 320,000) | AID 504706; note: nearly all actives have a fitted effect of over 45% in size
#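 p53-null H1299 cells stably carrying temperature-sensitive p53-A138V and a BP100-luciferase reporter were pinned with compounds (4-point, 1:5 series) and held 24 hrs at 37 deg C. Luminescence was read 10 min after detection reagent.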
# SW480 rereplic – inducers of DNA re-replication in SW480 colon cancer cells; SW480 DNA re-replication, Hoechst DNA content imaging, 48 h; actives 1.8% (n = 340,000); AID 624297; Potency, µM (highest dose often 46.1 µM), hits mostly activators; note: nearly all actives have a fitted effect of over 55% in size
#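 Per well, 250 cells were exposed to pinned compound for 48 hr. Nuclear DNA was visualised with Hoechst (40 min, 37 C) and total object intensity recorded by fluorescence scanning.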
# AT treatment – potential ataxia-telangiectasia treatments restoring KAP-1 phosphorylation | F2112 A-T fibroblasts, KAP-1 phosphorylation AlphaLISA; neocarzinostatin DNA damage 30 min before lysis | Potency, µM (top dose mostly 57.5 µM), actives largely listed as activators | actives 0.19% (n = 320,000) | AID 485349; note: nearly all actives have a fitted effect of over 45% in size
#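 hTERT-immortalized A-T patient fibroblasts (F2112), 500 cells/well in OPTI-MEM, 1% FBS, got compounds for 60 min, then NCS for 30 min at 37C. Lysates were then assayed for phospho-KAP-1 by AlphaLISA (anti-pKAP1 donor, anti-KAP1 acceptor beads), 6 hr at 25C.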
# A number is an active result; – = inactive; ? = inconclusive; · = no result shown. Hits are enriched below; roughly 7.1% of the tested compounds scored in any of these assays. Calls come from the whole dose curve; as a rule, active = well fitted curve in the direction sought with a large enough effect; inconclusive = small, poorly fitted or top-dose-only effect, or another doubt; inactive = no such curve, though single readings can be large; an effect the other way counts as inactive or inconclusive.
SMILES,MCF10A rereplic,ELG1 repair inh,ELG1 genotox,p53 reactivation,SW480 rereplic,AT treatment
COc1ccc(Nc2nc(N)c([N+](=O)[O-])c(N3CCOCC3)n2)cc1,–,–,–,–,?,–
O=C(NC1CCCC1)C(c1cccnc1)N(C(=O)c1csnn1)c1ccccc1Cl (stereo not given),–,–,–,–,–,–
COc1cc(OC)cc(C(=O)NCc2ccc(-n3cccc3)cc2)c1,?,–,–,–,?,–
N#CSCC(=O)c1cccc2ccccc12,18µM,–,–,–,?,–
Cc1cccnc1Nc1nc(-c2ccc(O)cc2)cs1,–,?,?,?,–,–
Cc1csc(NC(=O)c2cc3c(C)nn(Cc4ccccc4Cl)c3s2)n1,10µM,?,–,–,?,–
COc1ccccc1-n1cnnc1SCC(=O)N1CCOCC1,–,–,–,–,–,–
COCCN(C(=O)CSc1nc2ccc(OC)cc2[nH]1)c1c(N)n(Cc2ccccc2)c(=O)[nH]c1=O,–,–,–,–,–,–
Cc1nc2c(sc3nc(N4CCOCC4)c4c(c32)CC(C)(C)OC4)c(-c2ccccc2)c1C(=O)O,2.9µM,3.7µM,–,–,21µM,–
Cc1ccc(C(=O)Nc2ccc(N3CCOCC3)cc2)cc1,–,?,21µM,?,–,–
CC1Cc2ccccc2N1C(=O)c1ccc2nccnc2c1 (stereo not given),–,–,–,–,–,–
CCOc1ccc(N2CC(C(=O)NC3CCCCCC3)CC2=O)cc1 (stereo not given),–,–,–,–,–,–
COc1ccc(C2C(C(C)=O)=C(O)C(=O)N2c2nccs2)c(OC)c1 (stereo not given),–,–,–,–,21µM,–
O=C(c1cc([N+](=O)[O-])ccc1Cl)N1c2ccccc2Sc2ccccc21,18µM,–,–,–,?,–
CCOC(=O)C1(C)NC(c2ccc(N(C)C)cc2)C2C(=O)N(c3ccc(OC)cc3)C(=O)C21 (stereo not given),–,–,–,–,–,–
N#Cc1ccccc1Sc1ccccc1C(=O)OCC(=O)NC12CC3CC(CC(C3)C1)C2,–,21µM,–,–,–,–
Cn1cnnc1SCC(=O)Nc1ccc(S(N)(=O)=O)cc1,–,–,–,–,–,–
Cc1cccc(-c2nnc(-c3ccccc3)o2)c1,–,?,8.2µM,11µM,–,–
COc1ccc(C(CC(=O)c2ccc(C)cc2)C(C#N)C#N)cc1OC (stereo not given),21µM,?,–,–,?,–
Cc1ccc(NCC(=O)N/N=C\c2ccc([N+](=O)[O-])o2)cc1,–,?,–,–,–,–
COc1ccc(NC(=O)COc2ccc(/C=C/c3cc[n+](C)cc3)cc2OC)cc1,?,–,–,–,8.2µM,–
CCOP(=O)(OCC)C(NC(=O)Nc1cccc(Cl)c1)C(N)=O (stereo not given),–,–,–,–,1.5µM,–
COc1ccc(NC(=O)COC(=O)c2cc(Cl)ccc2O)cc1S(=O)(=O)N1CCCCC1,–,?,–,–,–,–
COc1ccc(-c2c(C)nc3c(-c4ccsc4)cnn3c2N)cc1,?,?,1.8µM,?,–,–
CN(Cc1ccc(F)cc1)C(=O)c1ccc(NS(=O)(=O)c2ccccc2)cc1,–,–,–,–,–,–
SMILES,MCF10A rereplic,ELG1 repair inh,ELG1 genotox,p53 reactivation,SW480 rereplic,AT treatment
COc1cc(C(=O)N/N=C/C2CC=CCC2)cc(OC)c1OC (stereo not given),3.7µM,–,–,–,?,–
O=C(CNC(=O)c1ccccc1Br)N/N=C/c1ccco1,–,–,–,–,–,–
COc1cc(C(=O)OCC(=O)Nc2cc(S(=O)(=O)N3CCOCC3)ccc2C)ccc1OCC(C)C,–,–,–,–,–,–
COc1cc(C2C3C(=O)N(c4ccc(F)cc4)C(=O)C3ON2c2ccccc2)ccc1O (stereo not given),14.1µM,–,–,–,–,–
O=C(NP(=O)(N1CCOCC1)N1CCOCC1)C1=C(N2CCOCC2)/C(=C\c2ccccc2)CC1,23µM,–,–,–,?,–
COc1ccc(-c2csc(N(CC(C)C)C(=O)c3ccco3)n2)cc1,18µM,–,–,·,?,–

# Screening data as filed in PubChem.
